According to PubChem BioAssay AID2536 (National Center for Advancing Translational Sciences (NCATS), 2010):
The source made the active and inactive calls. Calls come from the whole dose curve; as a rule, active = well fitted curve in the direction sought with a large enough effect; inactive = no such curve, though single readings can be large or run the other way.

target: Pyruvate kinase PKM (Homo sapiens) (UniProt P14618); assay: Secondary Concentration-Response Assay for Activators of Human Muscle isoform 1 Pyruvate Kinase: for Probe SAR; conditions: purified hPK-M1, ATP production, Kinase-Glo luminescence
Excerpt: NIH Chemical Genomics Center [NCGC]
Matthew G. Vander Heiden, M.D., Ph.D. [Harvard Medical School, 77 Avenue Louis Pasteur, Boston, MA 02115]
Human pyruvate kinase […] (hPK-M1) enzyme was supplied as a highly purified (>95% pure) preparation from Harvard Medical School and assayed for its ability to generate ATP from ADP using phosphoenolpyruvate (PEP) as a substrate. ATP generation was detected in a coupled reaction by luciferase-mediated luminescence, an ATP-dependent process. Pyruvate kinase substrates, PEP and ADP, were present in the assay at Km and approximately 10-fold below Km respectively. The enzyme was assayed at an intermediate level of activity to screen for both inhibitors and activators.
NCGC Assay Protocol Summary for M1-isoform:
Three uL of substrate mix (at r.t.) in assay buffer (50 mM Imidazole pH7.2, 50 mM KCl, 7 mM MgCl2, 0.01% Tween 20, 0.05% BSA) was dispensed into white solid bottom 1,536 well microtiter plates so that the final concentrations of substrates in the assay were 0.1 mM ADP and 0.5 mM PEP. 23 nL of compound were delivered by a pin tool and 1 uL of enzyme mix (final concentration of 1 nM) in assay buffer (4 degree Celsius) was added. Plates were incubated at room temperature for 1 hour. Two uL of detection mix (Kinase-Glo, Promega; at 4 degree Celsius protected from light) was added and luminescence read by a ViewLux (Perkin Elmer) at 1 second exposure/plate. Data were normalized to the uninhibited (row 31). Additionally, a no enzyme and 5-fold enzyme control was dispensed in row 32, split equally between the two conditions.

Pyruvate kinase PKM (Homo sapiens), sequence (P14618 whole entry, looked up, canonical isoform): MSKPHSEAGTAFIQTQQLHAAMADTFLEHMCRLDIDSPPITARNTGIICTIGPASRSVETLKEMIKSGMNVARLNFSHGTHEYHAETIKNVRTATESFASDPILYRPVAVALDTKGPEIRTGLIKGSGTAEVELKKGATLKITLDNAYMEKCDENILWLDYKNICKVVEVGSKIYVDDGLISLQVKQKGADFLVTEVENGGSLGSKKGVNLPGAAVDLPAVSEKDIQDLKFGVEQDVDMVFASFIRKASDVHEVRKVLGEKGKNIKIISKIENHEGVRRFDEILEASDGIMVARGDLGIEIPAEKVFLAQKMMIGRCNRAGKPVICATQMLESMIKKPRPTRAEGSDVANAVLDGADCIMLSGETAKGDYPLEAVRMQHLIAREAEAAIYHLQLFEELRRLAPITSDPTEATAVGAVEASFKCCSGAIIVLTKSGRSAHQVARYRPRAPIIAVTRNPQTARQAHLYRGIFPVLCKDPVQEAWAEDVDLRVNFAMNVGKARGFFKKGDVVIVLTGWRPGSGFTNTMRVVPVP

Max response, inactive:
Cc1cc2c(s1)c1cnn(Cc3c(Cl)ccc(C)c3F)c(=O)c1n2C 4.91%
N#Cc1ccc(NS(=O)(=O)c2ccc3c(c2)CCC(=O)N3)cc1 5.23%
Cc1ccc(N[S+](=O)([O-])c2cc3c(cc2CCc2ccccc2)NC(=O)CO3)cc1C -3.27%
Cc1ccc(NS(=O)(=O)c2ccc3c(c2)CCC(=O)N3)cc1C -6.39%
COc1cccc(Cn2ncc3c4sc(S(C)=O)cc4n(C)c3c2=O)c1 (stereo not given) 3.1%
Cc1cc2c(s1)c1cnn(Cc3cc(F)c(F)cc3F)c(=O)c1n2C -8.12%
CC(=O)N1c2ccc(S(=O)(=O)Nc3ccc(C)c(C)c3)cc2CC1C (stereo not given) 13.1%
Cc1ccc(NS(=O)(=O)c2cc3c(cc2Cl)NC(=O)C3)cc1C 2.96%
O=C1CCc2cc(S(=O)(=O)Nc3ccc4c(c3)CCC4)ccc2N1 -1.18%
Cc1cc(NS(=O)(=O)c2ccc3c(c2)CCC(=O)N3)ccc1Cl -0.197%
Cc1ccc(NS(=O)(=O)c2cc3c(cc2Cl)CCC(=O)N3)cc1Cl 4.8%
CC(C)Nc1cccc(S(=O)(=O)N2CCCN(S(=O)(=O)c3ccc4c(c3)OCCO4)CC2)c1 4.41%
Cc1ccc(NS(=O)(=O)c2cc3c(cc2F)NC(=O)CC3)cc1Cl 4.95%
Cc1cc(NS(=O)(=O)c2ccc3c(c2)CCC(=O)N3)ccc1F 2.58%
Cc1ccc(NS(=O)(=O)c2cc3c(cc2N(C)C)CCC(=O)N3)cc1C -0.287%
O=C1CCc2cc(S(=O)(=O)Nc3ccc4ncccc4c3)ccc2N1 -1.75%
Cc1ccc(Cl)cc1NS(=O)(=O)c1cc2c(cc1F)NC(=O)CC2 -4.17%
O=C1CCc2cc(S(=O)(=O)Nc3cc(F)cc(Cl)c3)c(F)cc2N1 1.25%
O=C1CCc2cc(S(=O)(=O)Nc3ccc(Cl)c(Cl)c3)c(F)cc2N1 2.68%
CSc1cc2c(s1)c1cnn(Cc3cccc(N)c3)c(=O)c1n2C 7.82%
CCNc1cccc(S(=O)(=O)N2CCCN(S(=O)(=O)c3ccc4c(c3)OCCO4)CC2)c1 8.55%
O=C1CCc2cc(Cl)c(S(=O)(=O)Nc3ccc(Cl)c(Cl)c3)cc2N1 1.66%
Cc1cc2c(s1)c1cnn(Cc3cc(F)ccc3F)c(=O)c1n2C 4.73%
O=S(=O)(c1ccc2c(c1)OCCO2)N1CCN(S(=O)(=O)c2c(F)cccc2F)CC1 -8.27%
O=C1CCc2cc(S(=O)(=O)Nc3ccc(Cl)c(Cl)c3)ccc2N1 4.63%
Cc1ccc(NS(=O)(=O)c2ccc3c(c2)CC(=O)N3)cc1C 23.4%
Cc1ccc(NS(=O)(=O)c2ccc3c(c2)N(C)C(=O)CO3)cc1C 1.15%
CNc1cccc(S(=O)(=O)N2CCCN(S(=O)(=O)c3ccc4c(c3)OCCO4)CC2)c1 3.54%
Cc1cc2c(s1)c1cnn(Cc3ccccc3F)c(=O)c1n2C -9.51%
Cc1ccc(Cl)cc1NS(=O)(=O)c1cc2c(cc1Cl)CCC(=O)N2 1.5%
N#Cc1cccc(NS(=O)(=O)c2ccc3c(c2)CCC(=O)N3)c1 -2.21%
Cc1ccc(NS(=O)(=O)c2cc3c(cc2C)OCC(=O)N3)cc1C 2.47%
CN(C)c1cccc(S(=O)(=O)N2CCCN(S(=O)(=O)c3ccc4c(c3)OCCO4)CC2)c1 1.92%
O=C1CCc2cc(S(=O)(=O)Nc3ccc(F)c(Cl)c3)ccc2N1 -1.6%
O=C1CCc2cc(S(=O)(=O)Nc3cccc(Oc4ccccc4)c3)ccc2N1 -2.73%
Nc1cccc(S(=O)(=O)N2CCCN(S(=O)(=O)c3ccc4c(c3)OCCO4)CC2)c1 -0.314%
Cc1ccc(NS(=O)(=O)c2ccc3c(c2)CCC(=O)N3)cc1F 0.0639%
COc1cccc(Cn2ncc3c4sc(SC)cc4n(C)c3c2=O)c1 13.2%
O=C1CCc2cc(S(=O)(=O)Nc3cccc(B(O)O)c3)ccc2N1 -3.5%
Cc1c(Cl)cccc1NS(=O)(=O)c1cc2c(cc1F)NC(=O)CC2 0.151%
